Our source for the growth inhibition values is PubChem BioAssay (NCI).

The nature of experiment [1]: NCI Yeast Anticancer Drug Screen. Data for the rad50 strain (AID 155).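 Note: 0% = growth of vehicle-only cultures of the same strain.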 The settings on record: S. cerevisiae rad50 strain growth inhibition, hits give high values; at 50.0 µM unless noted. The method in brief:
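Growth of the mutant yeast was measured after compound exposure and referenced to vehicle-treated cultures.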

The nature of experiment [2]: NCI Yeast Anticancer Drug Screen. Data for the mec2-1 strain (AID 157). The settings on record: S. cerevisiae mec2-1 strain, hits give high values; at 50.0 µM unless noted. The method in brief: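 Yeast mec2-1 mutant treated with compound. Readout: growth inhibition vs vehicle controls.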
Experiment [3] can be described thus: NCI Yeast Anticancer Drug Screen. Data for the sgs1 mgt1 strain (AID 161).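 Note: 0% = growth of cultures given vehicle only.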 The settings on record: S. cerevisiae sgs1 mgt1 strain, hits give high values; at 50.0 µM unless noted. The method in brief: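 Test agents were incubated with a DNA-repair-mutant yeast strain. Growth was then read and compared against vehicle-treated controls.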
Experiment [4] can be described thus: NCI Yeast Anticancer Drug Screen. Data for the cln2 rad14 strain (AID 165).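 Note: 0% = growth equal to vehicle treated cultures.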 The settings on record: S. cerevisiae cln2 rad14 strain, hits give high values; at 50.0 µM unless noted. The method in brief: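 cln2 rad14 yeast strain; compound exposure; growth inhibition read vs vehicle controls.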
Experiment [5] can be described thus: NCI Yeast Anticancer Drug Screen. Data for the bub3 strain (AID 167). The settings on record: S. cerevisiae bub3 mutant strain, hits give high values; at 50.0 µM unless noted. The method in brief: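 Whole-cell yeast assay. The mutant strain was incubated with compounds, and growth inhibition was determined by comparison with vehicle-treated cells.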
Experiment [6] in a line: NCI Yeast Anticancer Drug Screen. Data for the mlh1 rad18 strain (AID 175). The settings on record: S. cerevisiae mlh1 rad18 strain growth inhibition, hits give high values; at 50.0 µM unless noted. The method in brief: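 Yeast w/ defined DNA-repair lesions; compound exposure; growth vs vehicle controls → % inhibition.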

The structures appear in SMILES notation. Compounds without any hit were thinned out: in the full panel of roughly 79,000, 15% have a hit. A number with no mark means an inactive call. Activity calls are given as the source filed them. Cut-off read from the data, not from the text of the source: active = growth inhibition above about 70%; inactive = the rest.

In the case of `COc1ccc(C(C)(OC)c2cc(C(C)(C)C)c(O)c(C(C)(C)C)c2)cc1` (stereo unspecified), the growth inhibition was -19.2% in experiment [1]; -12.6% in experiment [2]; -20.2% in experiment [3]; -0.55% in experiment [4]; -2.05% in experiment [5]; -21.6% in experiment [6].

Turning to `Cc1ccc(S(=O)(=O)NN=C2C3C=CC2CC3)cc1`, the growth inhibition was 11.8% in experiment [1]; -2.3% in experiment [2]; 2.55% in experiment [3]; 6.25% in experiment [4]; 2.7% in experiment [5]; 4.75% in experiment [6].

With `Cc1ccc2nc(-c3ccc(NC(=O)c4ccc(N)cc4)c(S(=O)(=O)O)c3)sc2c1`, the growth inhibition in experiment [1] was 1.9%; in experiment [2] it was 4.7%; in experiment [3], -25.9%; in experiment [4], -22%; in experiment [5], -16.4%; in experiment [6], -8.85%.

For the compound `Cc1cc(C(=O)C(C#N)=Nc2ccc(N(C)C)cc2)c(CN2C(=O)c3ccccc3C2=O)c(=O)n1C`, the growth inhibition in experiment [1] was 22.9%; in experiment [2], -12.1%; in experiment [3], 19.3%; in experiment [4], -28.1%; in experiment [5] it was -6.15%; in experiment [6], 5.95%.

As for `Cc1nnsc1C(=O)NCc1c(F)cccc1Cl`, the growth inhibition was 6.65% in experiment [1]; 15.6% in experiment [2]; 11% in experiment [3]; 25.4% in experiment [4]; 37.3% in experiment [5]; 28.8% in experiment [6].

For the compound `CC(C)N(Cc1ccccc1)S(=O)(=O)c1n[nH]c(C(C)(C)C)n1`, the growth inhibition in experiment [1] is 3.2%; in experiment [2], -27.1%; in experiment [3], -3.65%; in experiment [4], -5.8%; in experiment [5] it was -6.75%; in experiment [6] it was -0.75%.

Consider `CC(=O)c1cc2c(cc1O)oc1c(C)ccc(C)c12`, for which the growth inhibition in experiment [1] was 20.8%; in experiment [2], -3.4%; in experiment [3] it was 5.55%; in experiment [4] it was 18.2%; in experiment [5], -29.7%; in experiment [6], -13.8%.

With `COC1CCC2C3CCC(C3)C12` (stereo unspecified), the growth inhibition is 26.9% in experiment [1]; -2% in experiment [2]; 6.4% in experiment [3]; 5.05% in experiment [4]; -12.9% in experiment [5]; -10.2% in experiment [6].

For `c1ccc2c(c1)Cc1cc3ccccc3cc1C2`, the growth inhibition in experiment [1] is -32.2%; in experiment [2], -44.9%; in experiment [3], -29.5%; in experiment [4], 0.75%; in experiment [5] it was -33.2%; in experiment [6], -27.8%.

As to `Cc1ccc(C(=O)C[n+]2ccc3ccccc3c2)c(O)c1`, the growth inhibition in experiment [1] is -17.1%; in experiment [2], -17.9%; in experiment [3], -20.2%; in experiment [4], -51.9%; in experiment [5], -14.3%; in experiment [6], 1.25%.

As to `CC(=O)OC(OC(C)=O)c1ccccc1`, the growth inhibition in experiment [1] is 24.2%; in experiment [2] it was 12.2%; in experiment [3] it was -3.4%; in experiment [4], 16%; in experiment [5], 5%; in experiment [6], 11.7%.

As to `O=C(NC(=S)Nc1ccccc1F)c1cccc([N+](=O)[O-])c1`, the growth inhibition is 26.1% in experiment [1]; 77.2% (active) in experiment [2]; 79.2% (active) in experiment [3]; 11.4% in experiment [4]; 49.7% in experiment [5]; 80% (active) in experiment [6].

On to `CCc1n[nH]c(=O)n1NC(=O)c1ccccc1C(=O)O`, for which the growth inhibition in experiment [1] is 15.8%; in experiment [2], 11.8%; in experiment [3] it was 15.2%; in experiment [4], 20.6%; in experiment [5] it was 25.9%; in experiment [6] it was 16.2%.

As for `O=[N+]([O-])c1ccc(S(=O)(=O)O)cc1`, the growth inhibition in experiment [1] was 43.6%; in experiment [2], 25.1%; in experiment [3], 37.5%; in experiment [4], -22.7%; in experiment [5], 9.65%; in experiment [6], 43.1%.

Consider `CCOC(=O)C1(Cc2ccccc2)Cc2cc3c(cc2C1)CCC3`, for which the growth inhibition in experiment [1] was -23.1%; in experiment [2] it was -50.5%; in experiment [3] it was -23.7%; in experiment [4], -3.5%; in experiment [5], 2.6%; in experiment [6], -2.5%.

Turning to `COC(=O)NCC1OCC2OC(C)(C)OC12` (stereo unspecified), the growth inhibition was 14.8% in experiment [1]; 3.25% in experiment [2]; -10.9% in experiment [3]; -62.5% in experiment [4]; 14.8% in experiment [5]; 9.35% in experiment [6].

Take `CN(C)c1ccc(N=C(C#N)C(=O)c2ccccc2)cc1`: the growth inhibition in experiment [1] was -4.3%; in experiment [2], 17.6%; in experiment [3], -6.7%; in experiment [4] it was -21.6%; in experiment [5] it was -15%; in experiment [6], -12.2%.

Turning to `Cc1c2cc[n+](C)cc2c(C)c2c1oc1ccccc12`, the growth inhibition in experiment [1] was 82.5% (active); in experiment [2] it was 62.1%; in experiment [3] it was 78.8% (active); in experiment [4], 55.9%; in experiment [5], 75.1% (active); in experiment [6] it was -38%.

As to `NC(N)=NS(=O)(=O)c1ccc(N=NC2=C(O)C(c3ccccc3)N(c3ccccc3)C2=O)cc1` (stereo unspecified), the growth inhibition is 6.35% in experiment [1]; 22.1% in experiment [2]; 35.5% in experiment [3]; 0.3% in experiment [4]; 0.45% in experiment [5]; 33% in experiment [6].

In the case of `O=C(Nc1ccc(S(=O)(=O)c2ccc(F)cc2)cc1)OC1CCCCC1`, the growth inhibition is 35.9% in experiment [1]; 5.85% in experiment [2]; 38.9% in experiment [3]; 18.1% in experiment [4]; 4.4% in experiment [5]; 18.4% in experiment [6].

Consider `CCCC(C)C(=O)OCc1ccccc1` (stereo unspecified), for which the growth inhibition was 16.6% in experiment [1]; -9.5% in experiment [2]; 5.35% in experiment [3]; -13.7% in experiment [4]; 6.7% in experiment [5]; 5% in experiment [6].
